Screening results from PubChem.
An excerpt weighted towards active compounds, which were near 2.4% of everything screened.
PTHR1 agonist = activates the human parathyroid hormone receptor PTHR1; Q03431; HEK293 GP2 PTHR1 cells, GloSensor cAMP luminescence, 1 h; Potency, µM (top dose mostly 115 µM), inactives show top-dose activation, actives largely listed as activators; 0.075% of 410,000 active; AID 743266; also: potency is read from the fitted curve at half-maximal effect; nearly all actives have a fitted effect of over 55% in size
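HEK-293-derived GP2 cells expressing PTHR1 and a GloSensor cAMP reporter, 3,000/well, plated overnight, given luciferin plus IBMX (each 0.5 mM as added) for 1 h at 37 °C, then compound for 1 h at 37 °C. Luminescence was read after 15 min at room temperature.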
GLP1R cytotox = cytotoxicity in counter-screen for GLP-1R inverse agonists; Potency, µM (highest dose often 38.3 µM), for the others: at the top dose activity change, negative = inhibition, actives largely listed as inhibitors; HEK293 cAMP-luciferase reporter cells, luminescence, 24 h; 0.13% of 410,000 active;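 also: loss of luciferase light is scored as toxicity; potency is read from the fitted curve at half-maximal effect; % is scaled to controls: 0 for no effect and ±100 for the full control effect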
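1536-well qHTS counterscreen of the MLSMR; 200 cells/uL, 12 h pre-incubation, 23 nL cpd, 24 h at 37 deg C 5% CO2, luciferase detection reagent, 12 min RT, luminescence. Inhibition = undesired.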
TRHR PAM = allosterically enhances the human TRH receptor; P34981; 0.66% of 360,000 active; enhancement, % at 2 µM; AID 493056; TRHR cells, fluo-8 calcium fluorescence, EC20 TRH enhancement; in the data active = enhancement above about 30%; also: 0% is about no effect
Target sequence (P34981 whole entry, looked up): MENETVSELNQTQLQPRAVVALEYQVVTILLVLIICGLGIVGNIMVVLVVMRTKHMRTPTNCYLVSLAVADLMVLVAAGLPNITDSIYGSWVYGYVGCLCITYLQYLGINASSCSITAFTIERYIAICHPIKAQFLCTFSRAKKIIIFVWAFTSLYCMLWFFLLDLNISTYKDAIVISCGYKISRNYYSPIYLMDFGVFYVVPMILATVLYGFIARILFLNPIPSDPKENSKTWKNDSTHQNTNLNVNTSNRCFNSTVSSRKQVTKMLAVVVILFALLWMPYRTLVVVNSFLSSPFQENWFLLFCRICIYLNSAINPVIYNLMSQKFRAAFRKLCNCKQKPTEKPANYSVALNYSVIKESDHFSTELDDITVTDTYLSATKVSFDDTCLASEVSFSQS
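TRHR-expressing cells loaded with fluo-8 calcium dye were read kinetically (ex 480/em 530) during compound addition, then stimulated with an EC20 of TRH (10 nM final). Enhancement of the Gq-mediated intracellular calcium response was scored.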
GLP-1R inv ag = GLP-1 receptor (human) inverse agonism | P43220 | HEK293 GLP-1R CRE-luciferase, luminescence, 24 h; GLP-1R form is constitutively active | Potency, µM (top dose mostly 38.3 µM), inactives show at the top dose activity change, negative = inhibition, actives largely listed as inhibitors | 1.6% of 410,000 active | AID 624417; also: potency is read from the fitted curve at half-maximal effect; % is scaled to controls: 0 for no effect and ±100 for the full control effect; nearly all actives have a fitted effect of over 55% in size
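Constitutively active GLP-1R drives a cAMP-responsive luciferase in stably transfected HEK293 cells; test compounds are added after overnight (12 h) attachment and left 24 hr, and signal loss in luminescence marks inhibition.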
TRHR agonist = TRH receptor (human) agonism | P34981 | TRHR cells, calcium flux fluo-8, FDSS agonist mode | activation, % at 2 µM | 0.18% of 360,000 active | AID 493084; in the data active = activation above about 30%; also: 0% is about no effect
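TRHR-expressing cells loaded with fluo-8 calcium dye; 23 nL library compound pin-transferred, kinetic FDSS fluorescence (Ex 480/Em 530) recorded about 180 s for agonist-induced calcium release, before a 10 nM TRH EC20 addition for potentiator mode.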
GLP1R ag = agonists of human GLP-1 receptor | P43220 | HEK293 GLP-1R CRE-luciferase, luminescence, 4-6 h; cells express a hypersensitive GLP-1R form | Potency, µM (top dose mostly 45.6 µM), for inactives: top-dose activation, actives largely listed as activators | 0.007% of 380,000 active; also: potency is read from the fitted curve at half-maximal effect; % of control where 0% means no effect
* hit, by the source's call; i = inactive; ? = inconclusive; nt = no result shown; [ ] = remark or other dose. Unless noted, calls follow the shape of the dose curve; as a rule, active = well fitted curve in the direction sought with a large enough effect; inconclusive = small, poorly fitted or top-dose-only effect, or another doubt; inactive = no such curve, though single readings can be large; an effect the other way counts as inactive or inconclusive.

SMILES | PTHR1 agonist | GLP1R cytotox | TRHR PAM | GLP-1R inv ag | TRHR agonist | GLP1R ag
COc1ccccc1C(C[N+](=O)[O-])c1c[nH]c2ccccc12 (stereo not given) | i | -23% | 11 | 10µM* | 0 | 5%
N/C(=N\OC(=O)/C=C/c1ccccc1)c1ccccc1 | -15%[57.5 µM] | -1% | -6 | -2% | 0 | -4%
CN(Cc1ccccc1)CC(O)COc1ccc(CNCc2cccnc2)cc1 (stereo not given) | ? | -29% | 8 | ? | 2 | -3%
Cc1cc(/C=N/NC(N)=S)c(O)c(/C=N/NC(N)=S)c1 | i | i | 10 | -30% | 148* | 15%
CCOC(=O)N1CCN(C(=O)c2ccc3c(c2)ncn3C2CCCC2)CC1 | -4%[57.5 µM] | 11% | 34* | -7% | -1 | -1%
O=[N+]([O-])c1ccc(NN=Cc2cc(Br)ccc2O)nc1 | -23% | ? | nt | 2.8µM* | nt | 11%
C=C(C)COc1ccc(-c2nc(N)nc(C(F)(F)F)c2-c2ccc(OC)cc2)c(O)c1 | -2% | -3% | 9 | ? | -1 | 7%
NC(=S)NNC(=O)C12CC3CC(CC(C3)C1)C2 | -28% | -14% | -10 | ? | 32* | -3%
CCc1ccc(CN2CCC(n3nccc3NC(=O)c3ccccc3C)CC2)cc1 | -71% | ? | 8 | 5.6µM* | 2 | 2%
Cc1ccc(Cc2c(-c3ccc(Cl)cc3)nc3ccc(Cl)cn23)cc1 | -37% | -27% | nt | ? | nt | -6%
COc1ccc(CCN(C(=O)C(F)(F)F)C(C(=O)NC2CCCCC2)c2ccc(C)s2)cc1 (stereo not given) | i | -12% | -8 | ? | 0 | 0%
Cn1nc(C(=O)Nc2sc3c(c2C#N)CCCC3)ccc1=O | 45µM* | 5% | 1 | 0% | 0 | 0%
CC(C)C[C@H](NC(=O)c1[nH]cnc1C(=O)N[C@@H](Cc1ccccc1)C(=O)OC(C)(C)C)C(=O)OC(C)(C)C | -43% | -25% | 17 | 10µM* | 0 | 2%
CC(=O)Nc1ccc(CN2CCC2(C)C(=O)NC2CCN(Cc3ccccc3)CC2)cc1 (stereo not given) | i | 3% | nt | 15% | nt | -1%
CCOc1ccc(NC(=O)NC23CC4CC(CC(C4)C2)C3)cc1 | -92% | -8% | 9 | 2.5µM* | 1 | 9%
CCN(CC)CC1C(=O)N(c2ccc(OC)cc2)C1c1ccccc1 (stereo not given) | i | 1% | -5 | 10µM* | 3 | 13%
CCOc1ccc(-c2oc3cc(Cl)ccc3c(=O)c2O)cc1OC | i | 44% | -11 | -9% | 78* | -1%
CCc1ccc(NC(=O)c2ccc3c(c2)c(C)c(C)n3Cc2ccccc2)cc1 | i | -18% | 0 | ? | 0 | nt
O=C(N/N=C/c1c[nH]c2ccccc12)C1CC1(c1ccccc1)c1ccccc1 (stereo not given) | -25% | ? | 2 | 4.5µM* | 1 | -30%
CCOC(=O)c1cn2nc(N3CCCC3)ccc2n1 | -23% | 15% | 8 | 5.6µM* | -1 | -30%
C=CCn1c(N2CCCC2)nc2c1c(=O)n(C)c(=O)n2C | i | -4% | -7 | 16% | -2 | -2%
Cc1cccc(C)c1NC(=O)CSc1nc2ccccc2c2nc(CCc3c(C)n[nH]c3C)nn12 | i | -3% | 1 | 14% | 0 | nt
O=C(NCCC1CCCCN1S(=O)(=O)c1ccccc1)C(=O)NCc1ccccn1 (stereo not given) | i | 12% | -9 | -20% | 0 | -10%
COc1cc(/C=N/NC(=O)CC2(C)OCCCO2)ccc1OCc1ccc(Cl)cc1Cl | -18% | -3% | 1 | ? | 1 | 16%
CCCCc1c(C)c2ccc(OCC(C)=O)cc2oc1=O | -27% | -8% | 5 | ? | -3 | 17%
COc1ccc(-c2nnc(N3CCOCC3)c3ccccc23)cc1 | i | 2% | 39* | 11% | 0 | 6%
Cc1cc(-c2onc(C)c2C(=O)N/N=C/c2ccccc2)no1 | i | 2% | -2 | -6% | -1 | 3%
